# DUX4 txn inh: DUX4-mediated transcription inhibition. 293T-iDUX4 ZSCAN4-Gaussia luciferase reporter, 24 h; hits give low values. activity change, negative = inhibition, % (no concentration beside the values). 37,000 compounds, 0.8% hits. AID 1224904;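 active means mean inhibition of at least 10% in the main channel, exceeding the control channel by a set limit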;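 further: 0% = median of neutral control wells and -100% = median of positive control wells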
# * = called active by the depositor; ! = a repeat was not active. Shown is part of a subset that was picked to be rich in hits.
SMILES,DUX4 txn inh
Cc1cccc(-c2ccc([C@@H]3[C@@H](CO)N4CCCCN(C(=O)NC(C)C)C[C@@H]34)cc2)c1,-10
O=C(NCC(F)(F)F)[C@H]1[C@H](CO)[C@H]2Cn3c(cccc3=O)[C@H]2N1C(=O)c1ccccc1F,-2
O=C(c1ccc(F)cc1)N1CC[C@@H]2[C@H]1c1cc(-c3ccccc3F)ccc1N[C@@H]2CO,19
CC(C)[C@H]1C(=O)N[C@@H](c2ccccc2)CC=CC[C@H](C)Oc2ccccc2C(=O)N1C (mixture of isomers),2
O=C(C[C@@H]1CC[C@H]2[C@@H](COC[C@@H](O)CN2S(=O)(=O)c2ccccc2)O1)N1CCc2ccccc2C1,2
N#Cc1ccc(-c2ccc([C@H]3[C@H]4CN(C(=O)Cc5ccccc5)CC(=O)N4[C@H]3CO)cc2)cc1,-1
COc1ccccc1CN1CC[C@@H]2[C@@H](CO)Nc3ccc(-c4cccc(F)c4)cc3[C@@H]21,-24*
C[C@@H]1CC=CCCNC(=O)[C@@H](C)N(C)C(=O)c2ccccc2O1 (mixture of isomers),-1
COc1ccccc1CN1[C@H](CO)[C@@H](c2ccccc2)C12CN(C(C)=O)C2,4
COc1cccc(NC(=O)N2CC3(C2)[C@@H](c2ccccc2)[C@@H](CO)N3C(=O)C2CC2)c1,-4
C[C@@H]1CN([C@@H](C)CO)C(=O)c2ccccc2-c2ccccc2CO[C@@H]1CN(C)Cc1ccc(C(F)(F)F)cc1,12
COc1ccc2c3c([nH]c2c1)[C@@H](CO)N(C(=O)Nc1c(C)noc1C)CC31CCN(CC2CCCCC2)CC1,1
O=C(Nc1ccccc1F)N1CCCCN2[C@H](C1)[C@H](c1ccc(C#Cc3cccnc3)cc1)[C@@H]2CO,-10
COCC#Cc1ccc([C@@H]2[C@@H](CO)N3CCCCN(C(=O)Nc4cc(F)ccc4F)C[C@@H]23)cc1,-1
C[C@@H](O)C#Cc1ccc([C@H]2[C@H]3CN(S(=O)(=O)c4ccccc4)CCCCN3[C@H]2CO)cc1,2
C/C=C/c1ccc([C@@H]2[C@H](CO)N3CCCCN(C(=O)Nc4ccc(OC)cc4)C[C@@H]23)cc1,18
COCC(=O)N1CC(=O)N2[C@H](CO)[C@@H](c3ccc(C#Cc4cccc(OC)c4)cc3)[C@@H]2C1,-7
C[C@@H]1CN([C@@H](C)CO)C(=O)c2c(c3ccccc3n2C)-c2ccccc2CO[C@@H]1CN(C)Cc1ccc(O)cc1,-9
COc1ccc(C#Cc2ccc3c(c2)[C@H]2[C@H](CCN2C(=O)c2ccccn2)[C@@H](CO)N3)cc1,1
CO[C@@H]1CN(C)C(=O)c2ccc(NC(=O)c3nc4ccccc4s3)cc2OC[C@@H](C)N(Cc2cccnc2)C[C@H]1C,-65*
CCC(=O)N1CC2(C1)CN(C(=O)CN1CCOCC1)[C@@H](CO)c1[nH]c3cc(OC)ccc3c12,6
c1cncc(-c2ccc(C3[C@@H]4CN(Cc5nccs5)C[C@H]3N4)cc2)c1 (some centres not stated),-35*!
OC[C@H]1[C@H](c2ccc(-c3cccc(F)c3)cc2)[C@@H]2CN(CCC(F)(F)F)CCCCN12,-47*
CC(C)CC#Cc1ccc([C@H]2[C@@H](CO)N3CCCCN(S(=O)(=O)c4ccc(F)cc4)C[C@@H]23)cc1,-34*
CO[C@@H]1CN(C)C(=O)c2ccc(NC(C)=O)cc2OC[C@H](C)N(Cc2cccnc2)C[C@H]1C,2
SMILES,DUX4 txn inh
C[C@H]1CN([C@@H](C)CO)C(=O)c2ccccc2-c2ccccc2CO[C@@H]1CN(C)Cc1cccc(C(F)(F)F)c1,-37*
C[C@@H]1CN([C@@H](C)CO)C(=O)c2c(c3ccccc3n2C)-c2ccccc2CO[C@H]1CN(C)Cc1cccc2c1OCCCO2,-31*
N#Cc1cccc(-c2ccc([C@@H]3[C@@H](CO)N4CCCCN(Cc5ccccc5F)C[C@H]34)cc2)c1,-33*
COCCNC(=O)C[C@@H]1CC[C@@H]2[C@H](COc3ccc(NC(=O)c4cnccn4)cc3C(=O)N2C)O1,3
C/C=C/c1ccc(C2[C@@H]3CN(Cc4ccc5c(c4)OCO5)C[C@H]2N3)cc1 (some centres not stated),-10
CN(C)C(=O)[C@@H]1[C@@H](CO)[C@@H]2Cn3c(ccc(-c4ccccc4F)c3=O)[C@H]1N2C(=O)c1ccccc1,-5
COCC(=O)N1CC2(C1)[C@H](c1ccccc1)[C@@H](CO)N2Cc1ccccc1OC,-8
C[C@H]1CN([C@@H](C)CO)C(=O)c2c(c3ccccc3n2C)-c2ccccc2CO[C@@H]1CN(C)Cc1ccc(C(F)(F)F)cc1,-49*
COCC#Cc1ccc([C@@H]2[C@H](CO)N3CCCCN(S(=O)(=O)c4ccc(OC)cc4)C[C@@H]23)cc1,6
O=C(Cc1ccncc1)N1C[C@@H]2N[C@H](C1)C2c1ccc(/C=C/c2ccccc2)cc1 (some centres not stated),-28*!
O=S(=O)(c1ccc(F)cc1)N1CCCCN2[C@H](CO)[C@H](c3ccc(C4=CCCCC4)cc3)[C@@H]2C1,-42*
CS(=O)(=O)N1[C@H](CO)[C@@H](c2ccccc2)C12CN(C(=O)C1CC1)C2,0
O=C(c1cccnc1)N1C[C@@H]2[C@H](c3ccccc31)[C@H](CO)N2C(=O)CN1CCOCC1,-2
OC[C@H]1[C@H](c2ccc(C#Cc3ccccc3F)cc2)[C@@H]2CN(CC3CCOCC3)CCCCN12,-13*
COc1ccc(S(=O)(=O)N2CCCCN3[C@H](CO)[C@@H](c4ccc(C#CC(C)C)cc4)[C@@H]3C2)cc1,1
C[C@@H]1CCc2cnnn2COC[C@H](Cc2ccccc2)NC1=O,-3
O=C(N[C@@H]1CC[C@@H](CC(=O)N2CCc3ccccc3C2)O[C@H]1CO)C1CCOCC1,4
O=C(C[C@H]1C[C@H]2c3cc(NC(=O)CC4CC4)ccc3O[C@H]2[C@H](CO)O1)NCc1ccncc1,1
COc1cccc(S(=O)(=O)N2CCCCN3[C@H](CO)[C@H](c4ccc(C#CCC(C)C)cc4)[C@@H]3C2)c1,-49*
O=S(=O)(c1ccccc1)N1CCCCN2[C@@H](CO)[C@H](c3ccc(C#CC4CCCC4)cc3)[C@@H]2C1,4
C[C@@H]1CN([C@H](C)CO)C(=O)c2c(c3ccccc3n2C)-c2ccccc2CO[C@@H]1CN(C)S(=O)(=O)CC(F)(F)F,-1
CCCNC(=O)C[C@H]1CC[C@H]2[C@@H](COC[C@@H](O)CN2C(=O)Nc2c(C)noc2C)O1,7
CCC(=O)N1CCC2(CC1)CN(S(C)(=O)=O)[C@H](CO)c1[nH]c3cc(OC)ccc3c12,11
COc1ccccc1-c1ccc(C2[C@H]3CNC[C@@H]2N3Cc2ccc(F)cc2)cc1 (some centres not stated),17
CCCNC(=O)N1[C@H](CO)[C@@H]2c3ccccc3N(C(=O)c3ccc(F)cc3)C[C@@H]21,1
Cc1cccc(S(=O)(=O)N2CCCCN3[C@H](CO)[C@@H](c4ccc(C#C[C@@H](C)O)cc4)[C@H]3C2)c1,12
CCC(=O)N1CCCCN2[C@H](C1)[C@@H](c1ccc(-c3cccc(C#N)c3)cc1)[C@@H]2CO,4
C/C=C/c1ccc([C@@H]2[C@H](CO)N(CCC(F)(F)F)C23CN(C(=O)CN(C)C)C3)cc1,12
C/C=C/c1ccc([C@H]2[C@@H](CO)N3CCCCN(C(=O)Nc4ccc(OC)cc4)C[C@H]23)cc1,-9
C(=C\c1ccc(C2[C@H]3CNC[C@@H]2N3Cc2cncnc2)cc1)/c1ccccc1 (some centres not stated),4
